# Measured values: PubChem BioAssay (EPA / NIEHS)
# Where “and” joins values, the source holds several entries; their conditions need not be identical. Equal entries are not always repeated. Inconclusive results are not listed. Some compounds were tested as several samples or in several runs, with calls that do not always agree. Calls of active or inactive are those of the source. How the source made its calls, unless noted: active means hit-call score of the fitted dose curve at least 0.9, where 1 is the maximum; inconclusive means response in the unintended direction; inactive means score below 0.9.
# How the values were obtained:
# [1] = system: frog Estrogen Receptor (ER), gene 398734; test: ATG_frER1_XSP2: Attagene TRANS-FACTORIAL Multi-Species (XSP2) HepG2 Assay for frog Estrogen Receptor (ER) (AID 2283821);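 further: hits raise reporter mRNA above DMSO baseline so potency means agonist or activator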
# Summary of the method: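 Reporter mRNA induction, detected as fluorescence after RT-PCR and capillary electrophoresis, is the endpoint; activity is fitted upward against DMSO. Cells are human liver HepG2 carrying transfected NR-Gal4 chimeras with GAL4-UAS-driven reporters, harvested 24 h post-dosing.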
# [2] = system: zebrafish Estrogen Receptor (ER2b), gene 317733; test: ATG_zfER2b_XSP2: Attagene TRANS-FACTORIAL Multi-Species (XSP2) HepG2 Assay for zebrafish Estrogen Receptor (ER2b) (AID 2283823);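 further: fitted upward as reporter gain over DMSO so potency reflects activation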
# Summary of the method: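 Cells used were HepG2, transiently transfected with chimeric nuclear receptor-Gal4 reporter units. After 24 h of chemical treatment, reporter transcripts were amplified by RT-PCR, labelled and sized by capillary electrophoresis, with induction analysed relative to DMSO.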
# [3] = ATG_M_32_XSP2: Attagene TRANS-FACTORIAL Multi-Species (XSP2) HepG2 Assay for M19 Transcription Factor (Internal Marker) (AID 2283826)
# Summary of the method: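 Transfected HepG2 (multiplexed GAL4-UAS reporters), 24 h chemical exposure, 3 nM 6-alpha-fluorotestosterone + 1.5 nM norgestrel added. RNA → oligo(dT) RT → PCR → 6-FAM primer extension → HpaI cut → CE. Fitted upward vs DMSO.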
# [4] = system: frog Estrogen Receptor (ER2), gene 100174814; test: ATG_frER2_XSP2: Attagene TRANS-FACTORIAL Multi-Species (XSP2) HepG2 Assay for frog Estrogen Receptor (ER2) (AID 2283828)
# Summary of the method: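 Cells were transfected with reporter constructs under GAL4-UAS control, dosed with chemicals for 24 h, then lysed for RNA; the frog ER2-driven reporter mRNA was quantified by capillary electrophoresis of labeled PCR fragments, with activity fitted upward from DMSO.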
# [5] = target: Peroxisome proliferator-activated receptor gamma (Homo sapiens) (UniProt P37231); test: ATG_hPPARg_XSP2: Attagene TRANS-FACTORIAL Multi-Species (XSP2) HepG2 Assay for human Peroxisome Proliferator-activated Receptor gamma (PPARg) (AID 2283829);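 further: actives raise reporter mRNA above DMSO so AC50 reflects PPARg activation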
# Summary of the method: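 After transfecting HepG2 with GAL4-UAS reporter constructs, cells are dosed for 24 h; total RNA is reverse-transcribed, PCR-amplified, FAM-labeled, HpaI-digested and resolved by capillary electrophoresis. Activity is measured as mRNA induction relative to DMSO.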
# [6] = target: mouse Peroxisome Proliferator-activated Receptor gamma (PPARg), Pparg (gene 19016) (UniProt P37238); test: ATG_mPPARg_XSP2: Attagene TRANS-FACTORIAL Multi-Species (XSP2) HepG2 Assay for mouse Peroxisome Proliferator-activated Receptor gamma (PPARg) (AID 2283830);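 further: hits are gains in reporter mRNA above DMSO so AC50 marks activation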
# Summary of the method: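 Multiplexed TRANS reporter readout: after 24 h chemical exposure of transfected HepG2 cells (with 3 nM 6-alpha-fluorotestosterone, 1.5 nM norgestrel present), RNA reverse-transcribed, amplified, 6-FAM-labelled and resolved by capillary electrophoresis; mouse PPARg-Gal4 induction scored against DMSO.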
# [7] = target: Nuclear receptor subfamily 1 group I member 2 (Mus musculus) (UniProt O54915); test: ATG_mPXR_XSP2: Attagene TRANS-FACTORIAL Multi-Species (XSP1) HepG2 Assay for mouse Pregnane X Receptor (PXR) (AID 2283831)
# Summary of the method: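 Reporter transcripts were quantified by RT-PCR, FAM primer extension, HpaI digestion and capillary electrophoresis after 24 h of chemical exposure in transiently transfected HepG2 cells carrying chimeric receptor-GAL4 constructs; DMSO served as baseline.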
# [8] = system: zebrafish Peroxisome Proliferator-activated Receptor gamma (PPARg), gene 557037; test: ATG_zfPPARg_XSP2: Attagene TRANS-FACTORIAL Multi-Species (XSP2) HepG2 Assay for zebrafish Peroxisome Proliferator-activated Receptor gamma (PPARg) (AID 2283833);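 further: actives increase reporter signal over DMSO so AC50 reflects activation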
# Summary of the method: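 Multi-species TRANS format in HepG2, 24 h dosing; medium also contained 3 nM 6-alpha-fluorotestosterone and 1.5 nM norgestrel to stimulate androgen receptor. Zebrafish PPARg-GAL4 induced reporter mRNA was measured by RT-PCR/capillary electrophoresis.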
# [9] = system: turtle Thyroid Hormone Receptor, alpha (TRa), gene 101949057; test: ATG_trTRa_XSP2: Attagene TRANS-FACTORIAL Multi-Species (XSP1) HepG2 Assay for turtle Thyroid Hormone Receptor, alpha (TRa) (AID 2283834);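 further: hits raise reporter mRNA over the DMSO baseline so AC50 marks activators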
# Summary of the method: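 Transfection of HepG2 with multiple reporter transcription units, then chemical dosing for 24 h. Total RNA was reverse-transcribed, reporter sequences PCR-amplified and FAM-labelled, then sized by capillary electrophoresis. DMSO served as baseline.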
# [10] = ATG_M_61_XSP2: Attagene TRANS-FACTORIAL Multi-Species (XSP2) HepG2 Assay for M61 Transcription Factor (Internal Marker) (AID 2283835; active means hit-call score of the fitted dose curve at least 0.9, where 1 is the maximum; inactive means score below 0.9;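 further: reporter mRNA of an internal background marker read by RT-PCR and capillary electrophoresis; active means a rise in signal above the DMSO baseline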)
# Summary of the method: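 Transient MRTU transfection of human HepG2; 24 h chemical dosing with 3 nM 6-alpha-fluorotestosterone + 1.5 nM norgestrel added for AR stimulation. RNA isolated, RT, PCR, FAM-labelled, HpaI cut, CE read. Positive direction vs DMSO.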
# [11] = ATG_XTT_Cytotoxicity_XSP2: Cytotoxicity Assessment in the Attagene TRANS-FACTORIAL Multi-Species (XSP2) HepG2 Assay (AID 2283837)
# Summary of the method: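 XTT-based cell number read-out in human HepG2 liver cells carrying transfected reporter units, measured 24 h after chemical dosing. Activity is signal loss versus DMSO baseline.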
# [12] = target: human Thyroid hormone Receptor alpha (TRa), THRA (gene 7067) (UniProt P10827); test: ATG_hTRa_XSP2: Attagene TRANS-FACTORIAL Multi-Species (XSP2) HepG2 Assay for human Thyroid hormone Receptor alpha (TRa) (AID 2283838)
# Summary of the method: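 Gain-of-signal in reporter mRNA, relative to DMSO, after 24 h dosing of transfected HepG2; quantitation by RT-PCR fragment analysis on capillary electrophoresis.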
# [13] = target: frog Thyroid hormone Receptor alpha (TRa), thra-a (gene 397942) (UniProt P15204); test: ATG_frTRa_XSP2: Attagene TRANS-FACTORIAL Multi-Species (XSP2) HepG2 Assay for frog Thyroid hormone Receptor alpha (TRa) (AID 2283839);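 on AC50: AC50 reflects induction of frog TRa-driven reporter mRNA above DMSO baseline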
# Summary of the method: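 Transfect HepG2 with multiple reporter units (GAL4-UAS), dose chemical, incubate 24 h. Isolate RNA, reverse-transcribe, PCR-amplify reporter, label with 6-FAM by primer extension, digest with HpaI, run capillary electrophoresis; induction scored against DMSO.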
# [14] = system: Sodium/Iodide Symporter (NIS), SLC5A5 (gene 6528); test: CPHEA_Stoker_NIS_Inhibition_RAIU: CPHEA's Radioactive Iodide Uptake (RAIU) Assay for Sodium/Iodide Symporter (NIS) Inhibition, Stoker and Laws Labs (AID 2283841)
# Summary of the method: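 hNIS-HEK293T-EPA cells incubated 2 h at room temperature with compound (0.001–100 uM, 0.5% DMSO) and 329 pM final 125I in HBSS/10 mM HEPES, pH 7.4. Intracellular 125I counted; normalised to DMSO maximal uptake, triplicate, three biological replicates.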
# [15] = CPHEA_Stoker_NIS_Cytotoxicity: Cytotoxicity Assessment for CPHEA's Radioactive Iodide Uptake (RAIU) Assay for Sodium/Iodide Symporter (NIS) Inhibition, Stoker and Laws Labs (AID 2283897);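 on AC50: active means loss of ATP signal versus DMSO meaning cytotoxicity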
# Summary of the method: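 hNIS-HEK293T-EPA cells, human NIS expressed in HEK293T, treated 2 h with chemicals (0.001–100 uM, 0.5% final DMSO). ATP content read by CellTiter-Glo luminescence; loss of signal analysed relative to DMSO.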
# [16] = system: chicken Androgen Receptor (AR), gene 422165; test: ATG_chAR_XSP2: Attagene TRANS-FACTORIAL Multi-Species (XSP2) HepG2 Assay for chicken Androgen Receptor (AR) (AID 2283819);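 further: hits raise reporter mRNA above DMSO so potency is for activation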
# Summary of the method: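 Readout is reporter mRNA induction via RT-PCR/capillary electrophoresis after 24 h chemical exposure, positive direction relative to DMSO. Transiently transfected HepG2 express chimeric chicken AR–GAL4; AR stimulated by 3 nM 6-alpha-fluorotestosterone and 1.5 nM norgestrel.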
# [17] = system: zebrafish Androgen Receptor (AR), gene 100005148; test: ATG_zfAR_XSP2: Attagene TRANS-FACTORIAL Multi-Species (XSP2) HepG2 Assay for zebrafish Androgen Receptor (AR) (AID 2283825);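 further: hits raise reporter mRNA above DMSO so AC50 reflects agonist-type gain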
# Summary of the method: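 After 24 h compound exposure in medium with 3 nM 6-alpha-fluorotestosterone plus 1.5 nM norgestrel, HepG2 cells carrying zebrafish AR–GAL4 reporter constructs were assessed for reporter mRNA gain by RT-PCR and capillary electrophoresis.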
# Chain of mouse Peroxisome Proliferator-activated Receptor gamma (PPARg), Pparg (gene 19016) (P37238 whole entry, looked up, the tested form may be a part): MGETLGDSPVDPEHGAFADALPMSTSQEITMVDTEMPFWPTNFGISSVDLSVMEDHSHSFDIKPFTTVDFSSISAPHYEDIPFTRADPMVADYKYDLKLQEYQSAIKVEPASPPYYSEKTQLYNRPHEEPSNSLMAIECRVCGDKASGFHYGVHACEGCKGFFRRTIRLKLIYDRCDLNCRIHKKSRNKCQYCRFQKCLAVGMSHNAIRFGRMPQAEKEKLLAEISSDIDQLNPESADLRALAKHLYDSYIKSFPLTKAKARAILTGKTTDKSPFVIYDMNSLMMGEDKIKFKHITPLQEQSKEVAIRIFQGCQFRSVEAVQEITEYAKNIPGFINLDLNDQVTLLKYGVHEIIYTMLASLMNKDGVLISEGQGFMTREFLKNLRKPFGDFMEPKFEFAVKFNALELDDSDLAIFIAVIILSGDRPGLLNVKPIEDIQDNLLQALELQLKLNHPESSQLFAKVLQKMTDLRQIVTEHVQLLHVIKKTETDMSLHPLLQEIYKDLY
# Chain of human Thyroid hormone Receptor alpha (TRa), THRA (gene 7067) (P10827 whole entry, looked up, the tested form may be a part): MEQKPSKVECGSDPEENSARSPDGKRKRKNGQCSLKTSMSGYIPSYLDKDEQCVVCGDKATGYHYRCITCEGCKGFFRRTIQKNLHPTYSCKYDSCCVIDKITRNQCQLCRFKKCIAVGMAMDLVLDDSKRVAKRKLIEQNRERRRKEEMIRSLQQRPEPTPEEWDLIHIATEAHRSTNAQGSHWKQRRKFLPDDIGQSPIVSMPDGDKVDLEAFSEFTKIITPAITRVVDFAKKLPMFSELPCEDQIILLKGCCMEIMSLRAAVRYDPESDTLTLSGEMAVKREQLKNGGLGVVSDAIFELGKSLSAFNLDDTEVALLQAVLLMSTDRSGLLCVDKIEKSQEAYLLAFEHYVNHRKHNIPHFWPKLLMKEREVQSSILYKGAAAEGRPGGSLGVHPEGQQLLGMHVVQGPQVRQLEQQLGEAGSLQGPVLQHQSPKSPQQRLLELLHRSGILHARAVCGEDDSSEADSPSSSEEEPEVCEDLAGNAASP
# Chain of frog Thyroid hormone Receptor alpha (TRa), thra-a (gene 397942) (P15204 whole entry, looked up, the tested form may be a part): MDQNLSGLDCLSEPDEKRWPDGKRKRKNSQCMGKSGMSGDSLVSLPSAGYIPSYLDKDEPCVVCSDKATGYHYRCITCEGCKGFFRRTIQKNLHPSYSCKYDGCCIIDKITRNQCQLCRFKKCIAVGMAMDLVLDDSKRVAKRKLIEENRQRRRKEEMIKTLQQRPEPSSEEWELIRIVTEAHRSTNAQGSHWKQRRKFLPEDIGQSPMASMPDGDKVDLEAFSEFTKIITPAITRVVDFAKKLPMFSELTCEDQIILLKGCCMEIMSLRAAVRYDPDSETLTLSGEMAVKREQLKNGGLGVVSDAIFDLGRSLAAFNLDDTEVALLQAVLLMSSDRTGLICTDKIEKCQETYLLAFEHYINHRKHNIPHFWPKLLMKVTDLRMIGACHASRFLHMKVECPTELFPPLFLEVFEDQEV
# Chain of Peroxisome proliferator-activated receptor gamma (Homo sapiens) (P37231 whole entry, looked up, the tested form may be a part): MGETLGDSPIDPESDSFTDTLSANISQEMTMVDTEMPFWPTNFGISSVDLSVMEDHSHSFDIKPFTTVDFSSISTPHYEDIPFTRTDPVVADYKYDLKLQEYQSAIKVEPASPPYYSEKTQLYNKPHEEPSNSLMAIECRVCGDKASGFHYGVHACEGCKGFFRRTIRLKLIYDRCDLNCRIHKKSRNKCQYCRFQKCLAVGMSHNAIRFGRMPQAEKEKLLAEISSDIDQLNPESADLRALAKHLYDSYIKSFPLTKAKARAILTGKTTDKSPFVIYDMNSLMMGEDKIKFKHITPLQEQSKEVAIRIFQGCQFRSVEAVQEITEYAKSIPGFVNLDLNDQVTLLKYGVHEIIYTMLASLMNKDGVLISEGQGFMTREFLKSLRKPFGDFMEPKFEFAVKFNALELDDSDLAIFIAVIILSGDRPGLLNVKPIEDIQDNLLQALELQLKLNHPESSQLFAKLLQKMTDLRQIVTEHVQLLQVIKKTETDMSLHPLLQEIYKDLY
# Chain of Nuclear receptor subfamily 1 group I member 2 (Mus musculus) (O54915 whole entry, looked up, the tested form may be a part): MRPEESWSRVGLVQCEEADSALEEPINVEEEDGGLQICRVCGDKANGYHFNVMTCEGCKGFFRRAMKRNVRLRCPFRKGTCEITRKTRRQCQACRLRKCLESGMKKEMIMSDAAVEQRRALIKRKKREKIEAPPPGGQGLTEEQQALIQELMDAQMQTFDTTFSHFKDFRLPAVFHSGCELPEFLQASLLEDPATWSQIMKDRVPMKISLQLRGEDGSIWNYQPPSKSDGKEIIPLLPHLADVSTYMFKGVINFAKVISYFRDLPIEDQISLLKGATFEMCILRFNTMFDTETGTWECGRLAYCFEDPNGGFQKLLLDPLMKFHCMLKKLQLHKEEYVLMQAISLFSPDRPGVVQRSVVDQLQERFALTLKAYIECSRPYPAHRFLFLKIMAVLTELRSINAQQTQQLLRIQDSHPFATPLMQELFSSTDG
compound,measurement,setting,value
C[C@]12CC[C@H](O)CC1=CC[C@@H]1[C@@H]2CC[C@]2(C)C(=O)CC[C@@H]12,AC50,[1],3.14 µM (active) and 1.55 µM (active)
same,AC50,[2],2.89 µM (active) and 1.73 µM (active)
same,outcome,[3],inactive
same,AC50,[4],3.43 µM (active) and 2.23 µM (active)
same,outcome,[5],inactive
same,outcome,[6],inactive
same,AC50,[7],6.42 µM (active) and 5.9 µM (active)
same,outcome,[8],inactive
same,outcome,[9],inactive
same,outcome,[10],inactive
Clc1ccc(C2(Cn3cncn3)CC(Br)CO2)c(Cl)c1 (stereo not drawn),AC50,[1],9.65 µM (active) and 5.35 µM (active)
same,AC50,[2],51.4 µM (active) and 29.2 µM (active)
same,outcome,[3],inactive
same,AC50,[4],28.8 µM (active)
same,outcome,[4],inactive
same,outcome,[5],inactive
same,AC50,[6],62.7 µM (active)
same,outcome,[6],inactive
same,AC50,[7],3.32 µM (active) and 1.59 µM (active)
same,outcome,[8],inactive
same,AC50,[9],26.9 µM (active)
same,outcome,[9],inactive
same,outcome,[10],inactive
same,outcome,[11],inactive
same,outcome,[12],inactive
same,AC50,[13],5.44 µM (active)
same,outcome,[13],inactive
same,outcome,[14],inactive
same,outcome,[15],inactive
Cc1ccc2ccccc2c1C,outcome,[14],inactive
Oc1ccc(-c2ccccc2)cc1,AC50,[1],2.17 µM (active) and 811 nM (active)
same,AC50,[2],5.61 µM (active) and 3.05 µM (active)
same,outcome,[3],inactive
same,AC50,[4],1.75 µM (active) and 690 nM (active)
same,AC50,[5],63.1 µM (active) and 100 µM (active)
same,AC50,[6],100 µM (active)
same,outcome,[6],inactive
same,outcome,[7],inactive
same,outcome,[8],inactive
same,outcome,[9],inactive
same,outcome,[10],inactive
same,outcome,[11],inactive
same,outcome,[12],inactive
same,outcome,[13],inactive
CC1(C)Cc2cccc(O)c2O1,outcome,[14],inactive
Oc1c(I)cc(I)cc1I,outcome,[1],inactive
same,AC50,[2],57.4 µM (active)
same,outcome,[2],inactive
same,outcome,[3],inactive
same,AC50,[5],12 µM (active) and 10.4 µM (active)
same,AC50,[6],18 µM (active) and 14.1 µM (active)
same,AC50,[7],56.6 µM (active)
same,outcome,[7],inactive
same,AC50,[8],26.1 µM (active) and 23.3 µM (active)
same,outcome,[9],inactive
same,outcome,[10],inactive
same,AC50,[11],69.1 µM (active)
same,AC50,[12],26 µM (active)
same,AC50,[13],26.5 µM (active) and 25.7 µM (active)
O=C1C(Cl)=C(Cl)C(=O)c2ccccc21,AC50,[14],9.92 µM (active)
same,AC50,[15],50 µM (active)
NNC(=S)NN,outcome,[14],inactive
same,outcome,[15],inactive
O=C(O)C(F)(F)C(F)(F)C(F)(F)C(F)(F)C(F)(F)C(F)(F)C(F)(F)C(F)(F)C(F)(F)C(F)(F)F,outcome,[14],inactive
COP(=O)(OC)O/C(=C\Cl)c1cc(Cl)c(Cl)cc1Cl,outcome,[1],inactive
same,AC50,[2],45.5 µM (active)
same,outcome,[3],inactive
same,outcome,[4],inactive
same,AC50,[5],15 µM (active)
same,AC50,[6],14.8 µM (active)
same,AC50,[8],47.3 µM (active)
same,outcome,[9],inactive
same,outcome,[10],inactive
same,outcome,[13],inactive
same,outcome,[14],inactive
same,outcome,[15],inactive
CC(C)C1CCC(Cc2ccc(Cl)cc2)C1(O)Cn1cncn1 (stereo not drawn),outcome,[1],inactive
same,AC50,[2],14.6 µM (active) and 2.83 µM (active)
same,outcome,[3],inactive
same,AC50,[4],14.3 µM (active)
same,outcome,[4],inactive
same,AC50,[5],3.93 µM (active)
same,AC50,[6],10.2 µM (active)
same,outcome,[6],inactive
same,AC50,[7],715 nM (active) and 257 nM (active)
same,outcome,[8],inactive
same,outcome,[9],inactive
same,outcome,[10],inactive
same,AC50,[11],42.8 µM (active)
same,outcome,[12],inactive
same,outcome,[13],inactive
same,AC50,[14],20 µM (active)
same,AC50,[15],87.6 µM (active)
CC(=O)C=C(C)C,outcome,[16],inactive
same,outcome,[1],inactive
same,outcome,[2],inactive
same,outcome,[17],inactive
same,outcome,[3],inactive
same,AC50,[4],183 µM (active)
same,outcome,[5],inactive
same,outcome,[6],inactive
same,outcome,[7],inactive
same,outcome,[8],inactive
same,outcome,[9],inactive
same,outcome,[10],inactive
same,outcome,[11],inactive
same,outcome,[12],inactive
same,outcome,[13],inactive
